Measured values published in the supplement of paper PMC13380429.

Legend:
[1] = tested on: Vero E6 infected with SARS-CoV-2; test: morphology score (similarity to uninfected cells); higher = more like uninfected cells; details: 24 h
[2] = tested on: Vero E6 infected with SARS-CoV-2; test: SARS-CoV-2 infection rate relative to infected DMSO; higher = more infection, active = 60 or less; details: 24 h

SMILES	morphology score [1]	SARS-CoV-2 infection rate [2]
c1ccc2c(CCNc3ccc(Nc4ccncc4)cc3)c[nH]c2c1 [serdemetan] (10 µM)	0.933	37.5% (active)
Oc1ccc(Nc2nc(-c3ccc(Cl)cc3)cs2)cc1 (10 µM)	0.129	106% (inactive)
CCCCCCNC(=O)n1cc(F)c(=O)[nH]c1=O [Carmofur] (0.833333 µM)	0.222	106% (inactive)
N.N.[Cl][Pt][Cl] [cisplatin] (10 µM)	0.0556	111% (inactive)
C[C@@H]1CC[C@@]2(NC1)O[C@H]1C[C@H]3[C@@H]4CC=C5C[C@@H](O[C@@H]6O[C@H](CO)[C@@H](O[C@@H]7O[C@@H](C)[C@H](O)[C@@H](O)[C@H]7O)[C@H](O)[C@H]6O[C@@H]6O[C@@H](C)[C@H](O)[C@@H](O)[C@H]6O)CC[C@]5(C)[C@H]4CC[C@]3(C)[C@H]1[C@@H]2C [solamargine] (0.833333 µM)	0.117	102% (inactive)
CC(=O)N(O)[C@@H]1c2cc(C#N)ccc2OC(C)(C)[C@H]1O (10 µM)	0.477	59% (active)
Cc1cc([C@@H](C)Nc2ccccc2C(=O)O)c2nc(N3CCOCC3)cc(=O)n2c1 (10 µM)	-0.0702	105% (inactive)
Nc1cc(C(Cl)=C(Cl)Cl)c(S(N)(=O)=O)cc1S(N)(=O)=O [clorsulon] (10 µM)	0.206	98% (inactive)
CC(=O)O[C@]1(C(C)=O)CC[C@H]2[C@@H]3C=C(C)C4=CC(=O)CC[C@@H]4[C@H]3CC[C@@]21C [nomegestrol-acetate] (10 µM)	0.147	95% (inactive)
CCc1nc2c(C)nc(C)cc2n1-c1ccc(CCNC(=O)NS(=O)(=O)c2ccc(C)cc2)cc1 [grapiprant] (10 µM)	0.243	93.5% (inactive)
Nc1cc(N2CCCCC2)nc(N)[n+]1[O-] [minoxidil] (10 µM)	0.0795	104% (inactive)
O=C(NCCCN1CCOCC1)c1ccc(Cl)cc1 [eprobemide] (10 µM)	-0.0432	108% (inactive)
O=C1Nc2ccc(Cl)cc2[C@@](C#CC2CC2)(C(F)(F)F)O1 [efavirenz] (10 µM)	0.0664	108% (inactive)
Nc1cc2c3ccccc3ccc2c2ccccc12 [6-aminochrysene] (10 µM)	0.144	101% (inactive)
Cc1nc2ccccc2n1Cc1ccc(Cl)cc1 [chlormidazole] (10 µM)	-0.099	118% (inactive)
CN1C[C@@H](NS(=O)(=O)N(C)C)C[C@@H]2c3cccc4c3c(cn4C)C[C@H]21 [mesulergine] (10 µM)	0.205	93.5% (inactive)
NC(=O)[C@@H](CCC(F)(F)F)N(Cc1ccc(-c2ncon2)cc1F)S(=O)(=O)c1ccc(Cl)cc1 [avagacestat] (10 µM)	0.0806	108% (inactive)
CC(=O)Nc1cccc(O)c1 [metacetamol] (10 µM)	0.0448	97% (inactive)
O=C1O[C@H]([C@@H](O)CO)C(O)=C1O (10 µM)	0.1	111% (inactive)
CC#C[C@]1(O)CC[C@H]2[C@@H]3CCC4=CC(=O)CCC4=C3[C@@H](c3ccc(N(C)C)cc3)C[C@@]21C [mifepristone] (10 µM)	0.443	65.5% (inactive)

SMILES	morphology score [1]	SARS-CoV-2 infection rate [2]
COc1cc(C[C@@H](CO)[C@H](CO)Cc2ccc(O)c(OC)c2)ccc1O [secoisolariciresinol-(-)] (10 µM)	-0.0638	109% (inactive)
COc1cc2cc(c1Cl)N(C)C(=O)C[C@H](OC(=O)C(C)C)[C@]1(C)O[C@@H]1[C@H](C)[C@@H]1C[C@@](O)(NC(=O)O1)[C@H](OC)/C=C/C=C(\C)C2 [ansamitocin-p-3] (0.833333 µM)	-0.108	114% (inactive)
CCCn1c(=O)c2nc(C34CC5CC(CC3C5)C4)[nH]c2n(CCC)c1=O (10 µM)	0.134	94% (inactive)
Cc1[nH]c2ccccc2c1CCNC(=O)c1cccs1 (10 µM)	0.142	103% (inactive)
CN(C)c1ccc2c(c1)Sc1cc(N(C)C)ccc1N2 [leucomethylene-blue] (0.833333 µM)	0.0825	114% (inactive)
CCC(=O)N1CCN(c2ccc(-n3c(=O)ccc4cnc5ccc(-c6cnc7ccccc7c6)cc5c43)cc2C(F)(F)F)CC1 [torin-1] (10 µM)	-0.0739	107% (inactive)
Cc1ccccc1NC(=N)Nc1ccccc1C [ditolylguanidine] (10 µM)	-0.286	117% (inactive)
CCN1CCC(n2cc(CNc3cc(Cl)c4ncc(C#N)c(Nc5ccc(F)c(Cl)c5)c4c3)nn2)CC1 [cot-inhibitor-2] (10 µM)	0.683	40.5% (active)
O=c1[nH]c2ccccc2n1C1CCN(CCCC(c2ccc(F)cc2)c2ccc(F)cc2)CC1 [pimozide] (10 µM)	0.48	66.5% (inactive)
COc1ccc(NC(=O)c2ccc(-c3ccc(-c4noc(C)n4)cc3C)cc2)cc1OCCN(C)C (0.833333 µM)	0.282	53% (active)
CC(C)(C)c1cc(NC(=O)Nc2ccc(-c3cn4c(n3)sc3cc(OCCN5CCOCC5)ccc34)cc2)no1 [quizartinib] (10 µM)	0.177	97.5% (inactive)
O=C(CCCN1CCC(n2c(=O)[nH]c3ccccc32)CC1)c1ccc(F)cc1 [benperidol] (10 µM)	-0.264	118% (inactive)
CO[C@H]1C[C@@H]2CC[C@@H](C)[C@@](O)(O2)C(=O)C(=O)N2CCCC[C@H]2C(=O)O[C@H]([C@H](C)C[C@@H]2CC[C@@H](O)[C@H](OC)C2)CC(=O)[C@H](C)/C=C(\C)[C@@H](O)[C@@H](OC)C(=O)[C@H](C)C[C@H](C)/C=C/C=C/C=C/1C [sirolimus] (10 µM)	-0.126	104% (inactive)
CC1(C)[C@@H]2C[C@@H](O)[C@@](C)(O)[C@H]1C2 [2,3-cis/exo-pinanediol] (10 µM)	0.0892	95.5% (inactive)
COc1ccc(-c2cc(=O)c3c(O)cc(O)cc3o2)cc1O [diosmetin] (10 µM)	0.205	106% (inactive)
O=C1NC(=O)/C(=C/c2ccc3nccc(-c4ccncc4)c3c2)S1 (0.833333 µM)	0.151	108% (inactive)
O=C1c2ccccc2C(=O)C1c1ccccc1 [phenindione] (10 µM)	-0.000221	106% (inactive)
CC(=O)N1CC[N+](C)(C)CC1 [4-acetyl-1,1-dimethylpiperazinium] (10 µM)	0.103	88.5% (inactive)
Cc1c(NC(=O)N2CCOCC2)ccc2c1c1ccccc1n2C(C)C (10 µM)	0.121	106% (inactive)
O=C(O)CCc1c[nH]c2ccccc12 (10 µM)	0.0821	104% (inactive)

SMILES	morphology score [1]	SARS-CoV-2 infection rate [2]
COC(=O)Nc1nc2cc(C(=O)c3ccc(F)cc3)ccc2[nH]1 [flubendazole] (10 µM)	0.13	98% (inactive)
OC(CCN1CCCCC1)(c1ccccc1)c1ccccc1 [pridinol] (10 µM)	0.0166	108% (inactive)
C=C1/C(=C\C=C2/CCC[C@]3(C)[C@@H]([C@H](C)CC[C@@H](O)C(C)C)CC[C@@H]23)C[C@@H](O)C[C@@H]1O [tacalcitol] (10 µM)	-0.24	120% (inactive)
COc1cccc2c1C(=O)c1c(O)c3c(c(O)c1C2=O)C[C@@](O)(C(=O)CO)C[C@@H]3O[C@H]1C[C@H](N)[C@H](O[C@@H]2CCCCO2)[C@H](C)O1 [pirarubicin] (10 µM)	-0.0488	118% (inactive)
CC(=O)N1CCN(C)CC1 [1-acetyl-4-methylpiperazine] (10 µM)	-0.0421	102% (inactive)
O=C(O)CSCC(=O)NC1CCSC1=O (stereo not given) [erdosteine] (10 µM)	-0.0411	104% (inactive)
Cc1ccc2c(Cl)cc(Cl)c(O)c2n1 [chlorquinaldol] (10 µM)	0.0549	99% (inactive)
Cc1ccc(-c2nn(C(C)(C)CNC(=O)c3ncccc3C)c3ncnc(N)c23)cc1 [WEHI-345-analog] (0.833333 µM)	-0.0639	122% (inactive)
CCc1cccc(CC)c1NC(=O)c1nn(C)c2c1CCc1cnc(Nc3ccc(C(=O)NC4CCN(C)CC4)cc3OC(F)(F)F)nc1-2 (10 µM)	-0.0668	111% (inactive)
COc1cc2c(NC3CCN(C4CCCCC4)CC3)nc(N3CCCN(C(C)C)CC3)nc2cc1OCCCN1CCCCC1 (10 µM)	0.458	52% (active)
C[C@H]1CCc2c(cc(Br)c(F)c2Br)N1C=O (10 µM)	0.0995	94.5% (inactive)
O=C(Nc1cc(-c2ccccc2)nn1-c1ccccc1F)c1ccc([N+](=O)[O-])cc1 (10 µM)	0.233	93.5% (inactive)
CN(C)C(=O)COC(=O)Cc1ccc(OC(=O)c2ccc(NC(=N)N)cc2)cc1 [camostat-mesilate] (10 µM)	0.0997	114% (inactive)
Nc1nc2c(ncn2COCCO)c(=O)[nH]1 [acyclovir] (10 µM)	0.109	104% (inactive)
O=C(O)CNC(=O)c1nc(Cl)c2ccccc2c1O (10 µM)	0.17	102% (inactive)
N=C(N)N/N=C/c1c(Cl)cccc1Cl [guanaben-acetate] (10 µM)	-0.127	114% (inactive)
CN1C[C@@H]2CN(c3ccc(-c4ccccc4)nn3)C[C@@H]2C1 (10 µM)	0.149	91% (inactive)
O=C(Cn1c(=O)sc2ccc(Cl)cc21)N1CCN(CCO)CC1 [tiaramide] (10 µM)	0.00737	104% (inactive)
O.O.O.O.O=C([O-])CC(O)(CC(=O)[O-])C(=O)[O-].[Li+].[Li+].[Li+] [lithium-citrate] (10 µM)	0.239	89% (inactive)
Fc1ccc([C@@H]2CCNC[C@H]2COc2ccc3c(c2)OCO3)cc1 [paroxetine] (10 µM)	-0.0761	117% (inactive)
